An excerpt weighted towards active compounds, which were near 11% of everything screened.
PNC inhibitor: inhibitors of perinucleolar compartment assembly; PC3M PTB-GFP, PNC prevalence imaging, 16 h; active compounds read low; activity change (PNC), negative = inhibition, % at 10 µM; 140,000 tested, 3.1% active; AID 2417;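 active = readout at or below -70, meaning at least 70% loss of cells showing the perinucleolar compartment, a nuclear body marking cancer cells; inconclusive = readout between -30 and a set limit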;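 also: plate controls were DMSO wells for no effect and camptothecin positive control wells for full effect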
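Compounds are pinned in duplicate onto adhered PC3M cells stably expressing GFP-tagged PTB and incubated 16 h at 37 C. Cells are then fixed, nuclei stained with Hoechst, and PNC-positive cells counted.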
HPGD block: HPGD (human) dehydrogenase inhibition. AID 894. Potency, µM, inactives show at the highest dose activity change, negative = inhibition, most hits filed as inhibitors. 150,000 tested, 4.3% active. purified HPGD, NADH fluorescence kinetic, PGE2 substrate; also: potency is read from the fitted curve at half-maximal effect
Target sequence (P15428 whole entry, looked up): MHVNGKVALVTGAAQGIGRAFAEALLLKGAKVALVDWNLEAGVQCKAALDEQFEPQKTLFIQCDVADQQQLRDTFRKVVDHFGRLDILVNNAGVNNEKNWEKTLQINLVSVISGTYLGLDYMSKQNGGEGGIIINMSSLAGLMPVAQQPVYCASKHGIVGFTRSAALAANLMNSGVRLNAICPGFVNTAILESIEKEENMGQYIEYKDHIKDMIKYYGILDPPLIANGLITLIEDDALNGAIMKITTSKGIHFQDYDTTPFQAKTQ
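NADH formation kinetics: reaction with 30 uM PGE2 and 1 mM NAD+ (final), 20 nM enzyme, Tris-HCl pH 8 with Tween 20, after 15 min compound preincubation at room temperature. Fluorescence change, last versus first of five reads.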
ALDH1A1 block: blocks purified human ALDH1A1 activity. 220,000 tested, 7.3% active. Potency, µM (highest dose often 75.3 µM), for the others: top-dose activity, negative = inhibition, hits mostly inhibitors. AID 1030. Purified ALDH1A1, NADH fluorescence, propionaldehyde substrate. P00352;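 also: potency is read from the fitted curve at half-maximal effect; plate controls were no enzyme wells and a reference inhibitor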
* hit, by the source's call; ! = not confirmed by another sample; [ ] = another dose, or the depositor's remark. Unless noted, calls follow the shape of the dose curve; as a rule, active = well fitted inhibition curve with a large enough effect (not every such curve was filed as active); inconclusive = small, poorly fitted or top-dose-only effect, or another doubt; inactive = no such curve, though single readings can be large or run the other way. Unless noted, % is scaled to controls: 0 for no effect and ±100 for the full control effect.

Screening O=C(O)CNC(=S)N(Cc1ccc(F)cc1)C1CCCCC1 returned ALDH1A1 block 0%.
`Cc1ccc(C)c(N2CCN(C(=O)c3ccc4nc(-c5ccco5)c(-c5ccco5)nc4c3)CC2)c1` gave PNC inhibitor 76, HPGD block inconclusive and ALDH1A1 block inconclusive.
`CCCc1[nH][nH]c(=O)c1C(c1cccc(Cl)c1)C(C#N)C#N` (stereo unspecified) gave PNC inhibitor 14, HPGD block 16µM* and ALDH1A1 block 14µM*.
C=CCn1c(SCC(=O)OCC)nc(C(F)(F)F)cc1=O was read as ALDH1A1 block 0%.
O=C(COC(=O)CCC1CCCC1)Nc1ccc(Cl)cc1F was read as PNC inhibitor inconclusive, HPGD block -4% and ALDH1A1 block inconclusive.
For CCN(CC)c1ccc(C=Nc2ccc(N(C)C)cc2)c(O)c1 the results were PNC inhibitor -29, HPGD block -2% and ALDH1A1 block inconclusive.
`COC(=O)c1c(-c2ccc(OC)c(OC)c2)csc1N` gave PNC inhibitor -15, HPGD block 28µM* and ALDH1A1 block 4µM*.
`COC(=O)c1nn(-c2ccccc2)c(Cl)c1/C=N/OCc1ccc(Cl)cc1Cl` gave PNC inhibitor -8, HPGD block -7% and ALDH1A1 block inconclusive.
For CCOC(=O)c1c(C)[nH]c(-c2csc(C)n2)c1C the results were ALDH1A1 block 2%.
`COc1ccc(N2CCN(C(=O)c3ccc(CS(=O)(=O)c4ccc(OC)cc4)o3)CC2)cc1` gave PNC inhibitor 6, HPGD block -5% and ALDH1A1 block 1%.
Cc1cccc(-n2nc(CC#N)c(C#N)c2N)c1 was read as ALDH1A1 block 3%.
CCSc1ncc(Cl)c(C(=O)N(Cc2ccc(N(C)C)cc2)C2CCS(=O)(=O)C2)n1 (stereo unspecified) was read as PNC inhibitor 47, HPGD block -2% and ALDH1A1 block inconclusive.
Screening CCOC(=O)c1c(-c2ccc(C)cc2)csc1NC(=O)c1cc2ccccc2oc1=O returned PNC inhibitor 6, HPGD block -20% and ALDH1A1 block inconclusive.
For CC(=O)[C@@H]1[C@@H]2C(=O)N(C3CCCCC3)C(=O)[C@@H]2C2c3ccccc3C=CN21 (stereo partly specified) the results were PNC inhibitor 39, HPGD block inconclusive and ALDH1A1 block 7.1µM*.
Screening CC(C)Nc1nc(NC(C)C)nc(SCCOC(=O)Nc2ccc(Cl)cc2Cl)n1 returned PNC inhibitor 5, HPGD block -18% and ALDH1A1 block 6%.
`CC(=O)C1=C(O)C(=O)N(CCCn2ccnc2)C1c1ccc(C)cc1` (stereo unspecified) gave PNC inhibitor 7, HPGD block -22% and ALDH1A1 block -10%.
Screening Cc1cc(C)cc(OCC(=O)OCC(=O)N2CC(=O)Nc3ccccc32)c1 returned ALDH1A1 block 9%.
O=[N+]([O-])c1cccc(Nc2nc(Cl)nc(Cl)n2)c1 was read as ALDH1A1 block -2%.
`CC1CCN(C(=O)CSc2nc3ccccc3c(=O)n2Cc2ccc3c(c2)OCO3)CC1` gave PNC inhibitor -18, HPGD block -20% and ALDH1A1 block inconclusive.
For Brc1ccccc1-n1nnc(-c2cccnc2)n1 the results were ALDH1A1 block 7%.
For O=C1CC(c2ccco2)Cc2nc(N3CCc4ccccc4C3)ncc21 (stereo unspecified) the results were PNC inhibitor -19, HPGD block inconclusive and ALDH1A1 block 13µM*.
Screening CC(=O)[C@]1(O)CCC2C3C=C(Cl)C4=CC(=O)C5CC5[C@@]4(C)C3CC[C@]21C (stereo partly specified) returned HPGD block -13% and ALDH1A1 block -5%.
Screening CNC(=O)NC(=O)COC(=O)c1ccccc1OCc1ccccc1 returned ALDH1A1 block 1%.
Screening O=C(O)Cn1nc(C(F)(F)F)c2c1CCC2 returned PNC inhibitor -3, HPGD block -7% and ALDH1A1 block 3%.
For O=C(/C=C/c1ccc2c(c1)OCO2)N1CCN(c2ccccc2F)CC1 the results were PNC inhibitor 4, HPGD block -18% and ALDH1A1 block inconclusive.
`CNC(=O)Nc1cccc(C(F)(F)F)c1` gave PNC inhibitor -100*, HPGD block -10% and ALDH1A1 block 1%.
`O=C(Nc1cccnc1)c1ccc(C(=O)Nc2cccnc2)cc1` gave ALDH1A1 block 10%.
`O=C(Cc1ccc(F)cc1)N/N=C/c1ccccn1` gave PNC inhibitor -113*, HPGD block -9% and ALDH1A1 block -3%.
Screening S=c1[nH]nc(-c2ccccn2)n1/N=C/c1cccc2ccccc12 returned PNC inhibitor inconclusive, HPGD block 3.5µM* and ALDH1A1 block inconclusive.
`CCOC(=O)C1(CCCc2ccccc2)CCN(C(=O)c2cnc(C)cn2)CC1` gave ALDH1A1 block 4.5µM*.

Bioassay records as filed in PubChem BioAssay.
